TDP1 inh = inhibitors of human tyrosyl-DNA phosphodiesterase TDP1 | recombinant TDP1, AlphaScreen DNA substrate cleavage | Potency, µM (titrated, usually from 130 µM), for inactives: at the highest dose activity change, negative = inhibition, actives largely listed as inhibitors | 350,000 compounds, 0.28% hits | AID 485290; note: potency is the fitted concentration of half-maximal effect; % is set by controls: 0 for no effect and ±100 for the full control effect; nearly all actives have a fitted effect of over 40% in size
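Enzyme-compound mixtures sat 15 min at room temperature, followed by a 5 min reaction with 15 nM final substrate and 10 min with AlphaScreen beads. Recombinant human Tdp1 was used at 1 nM final.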
BAZ2B inh = inhibitors of human BAZ2B bromodomain; Q9UIF8; Potency, µM (top dose mostly 114 µM), for the others: top-dose activity change, negative = inhibition, most hits filed as inhibitors; AID 504333; 360,000 compounds, 4.4% hits; AlphaScreen BAZ2B-H3K14Ac peptide displacement; note: potency is the fitted concentration of half-maximal effect; % is set by controls: 0 for no effect and ±100 for the full control effect; nearly all actives have a fitted effect of over 60% in size
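BAZ2B (50 nM) with biotin-H3(5-23)K14Ac peptide (50 nM) in PBS pH 7.4, 0.01% Tween-20, preformed 30 min, then compound 30 min at room temperature; top concentration 110uM. AlphaScreen streptavidin donor/nickel chelate acceptor beads (10 ug/mL final), 20 min dark, signal read.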
Sfp inh = blocks B. subtilis Sfp PPTase activity. Q9F4F7. Biochemical Sfp PPTase activity, qHTS. Potency, µM, for the others: largest response in the series, negative = inhibition, usual class: inhibitors. 310,000 compounds, 3.5% hits. AID 1490;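 note: the enzyme is Sfp with the accession as filed and its product quenches rhodamine fluorescence; potency is the fitted concentration of half-maximal effect; 0% = enzyme reaction without inhibitor and -100% = no enzyme wells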
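Reaction rates are the 30-min fluorescence difference (ex 525, em 598 nm) in wells containing 15 nM Sfp, 5 uM rhodamine-CoA and 12.5 uM BHQ-2-YbbR at pH 7.6 with 10 mM MgCl2.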
G9a block = blocks human histone lysine methyltransferase G9a; Potency, µM (highest dose often 102 µM), without a hit: at the top dose activity, negative = inhibition, hits mostly inhibitors; AID 504332; 350,000 compounds, 8.8% hits; G9a H3K9 monomethylation, AlphaScreen, 2 h; note: potency is the fitted concentration of half-maximal effect; % is set by controls: 0 for no effect and ±100 for the full control effect; nearly all actives have a fitted effect of over 75% in size
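Quantitative HTS format: methyltransferase activity on a biotin-tagged H3K9 peptide is measured by AlphaScreen, using a rabbit anti-monomethyl-H3K9 antibody with streptavidin donor and anti-IgG acceptor beads. Final levels are 20 nM enzyme, 500 nM peptide, 20 uM SAM; 2 h RT.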
HP1b chromo inh = HP1-beta chromodomain-methylated histone interaction inhibition. P83916. 390,000 compounds, 0.56% hits. Potency, µM (titrated, usually from 114 µM), for the others: at the highest dose activity change, negative = inhibition, hits mostly inhibitors. AlphaScreen HP1-beta / biotin-H3K9me3 peptide binding; note: potency is the fitted concentration of half-maximal effect; nearly all actives have a fitted effect of over 70% in size
Target sequence (P83916 whole entry, looked up): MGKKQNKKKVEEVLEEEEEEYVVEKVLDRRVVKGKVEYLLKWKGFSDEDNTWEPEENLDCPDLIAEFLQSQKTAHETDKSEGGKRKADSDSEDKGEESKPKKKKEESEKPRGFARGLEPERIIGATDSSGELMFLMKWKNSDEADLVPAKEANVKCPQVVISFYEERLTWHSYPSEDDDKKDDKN
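HP1-beta protein (50 nM final) preincubated 30 min at room temperature with biotinylated H3(1-18)K9me3 peptide (50 nM) in PBS pH 7.4, 0.01% Tween-20, then compound added for 30 min. AlphaScreen streptavidin donor/nickel chelate acceptor beads (10 ug/mL final), 30 min dark, luminescence read.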
JMJD2A Tudor = inhibitors of human JMJD2A Tudor domain; O75164; AlphaScreen JMJD2A-Tudor / H3K4me3 peptide binding; Potency, µM (series often up to 114 µM), for the others: top-dose activity change, negative = inhibition, actives largely listed as inhibitors; 390,000 compounds, 4.4% hits; note: potency is the fitted concentration of half-maximal effect; % is set by controls: 0 for no effect and ±100 for the full control effect; nearly all actives have a fitted effect of over 50% in size
JMJD2E inh-1 = inhibitors of human JMJD2E demethylase, 8HQ series round 1. shares compounds with BAZ2B inh. JMJD2E demethylase, FDH-coupled NADH fluorescence. Potency, µM (top dose mostly 57 µM), inactives show top-dose activity, negative = inhibition, actives largely listed as inhibitors. 130 compounds, 89% hits
JMJD2E inh-2 = confirmation of inhibitors of human JMJD2E demethylase; shares compounds with JMJD2A Tudor; Recombinant JMJD2E, FDH-coupled NADH fluorescence (FDH is formaldehyde dehydrogenase); Potency, µM (doses to about 56.8 µM), for the others: at the top dose activity change, negative = inhibition, actives largely listed as inhibitors; 140 compounds, 93% hits; AID 2677
FDH inh = blocks Pseudomonas putida formaldehyde dehydrogenase, flagging JMJD2E artifacts; shares compounds with JMJD2A Tudor; FDH enzyme assay, NADH fluorescence kinetic; Potency, µM (top dose mostly 56.7 µM), for the others: at the highest dose activity, negative = inhibition, actives largely listed as inhibitors; 140 compounds, 10% hits
Target sequence (P46154 whole entry, looked up): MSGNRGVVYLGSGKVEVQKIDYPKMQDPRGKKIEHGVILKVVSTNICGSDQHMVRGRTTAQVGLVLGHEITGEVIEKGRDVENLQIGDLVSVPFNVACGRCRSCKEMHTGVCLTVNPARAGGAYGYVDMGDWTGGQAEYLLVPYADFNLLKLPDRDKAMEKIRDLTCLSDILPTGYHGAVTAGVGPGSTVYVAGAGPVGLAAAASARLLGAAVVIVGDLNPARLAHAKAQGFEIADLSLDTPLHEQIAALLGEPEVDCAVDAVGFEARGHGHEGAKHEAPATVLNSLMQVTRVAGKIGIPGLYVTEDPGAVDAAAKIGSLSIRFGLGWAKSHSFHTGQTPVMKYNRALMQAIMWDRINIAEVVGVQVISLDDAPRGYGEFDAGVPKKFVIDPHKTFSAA
JMJD2E MALDI inh = human KDM4E demethylase inhibition | shares compounds with JMJD2A Tudor | 45 compounds, 90% hits | Potency, µM, most hits filed as inhibitors | recombinant JMJD2E demethylation, MALDI-TOF-MS;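 active = compounds whose IC50 for blocking JMJD2E demethylation is below 100 µM; inconclusive = dose dependent effect but IC50 above 100 µM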
Numbers without * were called inactive; [ ] = remark or other dose. Rows were chosen to be rich in hits. Some 12% of all compounds tested hit in one or more screens of this group. Unless noted, calls come from the whole dose curve; as a rule, active = well fitted curve in the direction sought with a large enough effect; inconclusive = small, poorly fitted or top-dose-only effect, or another doubt; inactive = no such curve, though single readings can be large; an effect the other way counts as inactive or inconclusive.

For CCC1(CC)SC(N)=NC1=O the results were HP1b chromo inh -2%[57 µM] and JMJD2A Tudor -6%.
CC[n+]1ccc(/C=C/c2c[nH]c3ccccc23)cc1 was read as BAZ2B inh -8%, Sfp inh -16%, HP1b chromo inh 36% and JMJD2A Tudor inconclusive.
O=S(=O)(NCc1ccccc1F)c1ccc(O)c2ncccc12 was read as JMJD2E inh-1 23µM*, JMJD2E inh-2 18µM* and FDH inh -36%.
`Oc1cccc2cc(Nc3ccccc3)cnc12` gave JMJD2E inh-1 10µM*, JMJD2E inh-2 10µM* and FDH inh -18%.
`Cc1cccc(-n2cc(-c3ccccc3)c3c(N4CCC(C)CC4)ncnc32)c1` gave TDP1 inh 5%, BAZ2B inh -26%, G9a block -36%[59 µM], HP1b chromo inh 41% and JMJD2A Tudor -34%.
For O=C(O)c1ccnc2c(O)cccc12 the results were BAZ2B inh 1.8µM*, G9a block 43%[12.7 µM], JMJD2E inh-1 1.4µM*, JMJD2E inh-2 1.4µM* and JMJD2E MALDI inh 8.2*.
Screening COc1ccc(NC(=O)Cn2c3ncccc3c(=O)n2-c2ccc(C)c(C)c2)c(OC)c1 returned TDP1 inh 0%, BAZ2B inh 9%, G9a block -3%[59 µM], HP1b chromo inh 49% and JMJD2A Tudor -12%.
For COc1ccccc1CN1CCC2(CCNCC2)CC1 the results were Sfp inh 3% and G9a block -1%[12.7 µM].
`Oc1cc(Nc2ccccc2)cc2cccnc12` gave TDP1 inh 4%, BAZ2B inh inconclusive, G9a block 19%[12.7 µM], HP1b chromo inh 17%, JMJD2A Tudor inconclusive, JMJD2E inh-1 inconclusive, JMJD2E inh-2 inconclusive and FDH inh -18%.
Screening Oc1cccc2cc(N3CCCC3)cnc12 returned JMJD2E inh-1 18µM*, JMJD2E inh-2 18µM* and FDH inh -9%.
Oc1ccc(CNc2cccc(C(F)(F)F)c2)c2cccnc12 was read as BAZ2B inh 22µM*, G9a block 1.4µM*, JMJD2E inh-1 7.9µM*, JMJD2E inh-2 7.9µM* and FDH inh -36%.
For O=C(NCc1ccc(F)cc1)c1cc(Sc2ccc(F)cc2F)nc2ccccc12 the results were TDP1 inh 5%, BAZ2B inh 0%, G9a block 0%[59 µM], HP1b chromo inh 26% and JMJD2A Tudor -18%.
For Oc1ccc(CNc2cccnc2)c2cccnc12 the results were TDP1 inh 5%, JMJD2A Tudor 22µM*, JMJD2E inh-1 6.5µM*, JMJD2E inh-2 13µM*, FDH inh -18% and JMJD2E MALDI inh 26*.
Screening N[C@H](Cc1ccccc1)C(=O)O returned TDP1 inh -1%, Sfp inh -15% and G9a block 33%[59 µM].
Oc1cc(-c2cccnc2)cc2cccnc12 was read as TDP1 inh 1%, BAZ2B inh 3.2µM*, G9a block 28%[12.7 µM], HP1b chromo inh 61%, JMJD2A Tudor 25µM*, JMJD2E inh-1 5.6µM*, JMJD2E inh-2 5.6µM* and FDH inh -27%.
Screening Cc1ccc(NC(=O)CN(C)C(=O)c2ccc(Cl)nc2)cc1 returned BAZ2B inh 0%, Sfp inh 30%, G9a block -5%, HP1b chromo inh 13% and JMJD2A Tudor -11%.
NC(=O)c1ccc(O)c2ncccc12 was read as TDP1 inh 0%, JMJD2A Tudor 13µM*, JMJD2E inh-1 4.6µM*, JMJD2E inh-2 4.6µM*, FDH inh -9% and JMJD2E MALDI inh 90*.
For O=C(Nc1ccccc1F)c1ccc(O)c2ncccc12 the results were BAZ2B inh 20µM*, G9a block 2%[12.7 µM], JMJD2E inh-1 29µM*, JMJD2E inh-2 35µM* and JMJD2E MALDI inh 41*.
`Cn1c(=O)n(Cc2ccc(Br)cc2)c2ccccc21` gave TDP1 inh 6%, BAZ2B inh -6%, Sfp inh 15%, G9a block 7%, HP1b chromo inh 16% and JMJD2A Tudor 1%.
Screening COc1ccc(-c2cc(=O)oc3cc(OCC(C)=O)ccc23)cc1 returned TDP1 inh 3%, BAZ2B inh -5%, Sfp inh -6%, G9a block -6%[59 µM], HP1b chromo inh 16% and JMJD2A Tudor -10%.
Screening Oc1cccc2cc(-c3ccccc3)cnc12 returned JMJD2E inh-1 16µM*, JMJD2E inh-2 16µM* and FDH inh 0%.
For CN1CCN(C(=O)c2cccc(-c3cc(O)c4ncccc4c3)c2)CC1 the results were TDP1 inh 6%, BAZ2B inh 13µM*, G9a block -3%[12.7 µM], HP1b chromo inh 51%, JMJD2A Tudor 50µM*, JMJD2E inh-1 16µM*, JMJD2E inh-2 16µM* and FDH inh -18%.
`COc1ccc(NS(=O)(=O)c2cccc(C(=O)NN=C(C)c3ccco3)c2)cc1` gave TDP1 inh 2%, HP1b chromo inh 16% and JMJD2A Tudor inconclusive.
For Cc1ccc(Cl)cc1NC(=O)c1cc(-c2ccc3c(c2)OCCO3)on1 the results were TDP1 inh -4%, BAZ2B inh -1%, G9a block 4%[59 µM], HP1b chromo inh 42% and JMJD2A Tudor 9%.

High-throughput results: PubChem BioAssay, National Center for Advancing Translational Sciences (NCATS)
